# GPR7 antagonist: GPR7 receptor antagonists, primary screen, cell-based, fluorescence, single concentration; inhibition, % at 4.4 µM; 290,000 tested, 1.1% active; GPR7-expressing cells, fluorescence antagonist assay; in the data active = inhibition above about 16%, passing the limit was not always enough;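 also: cells stimulated with the agonist NPW; 0% = agonist with vehicle and 100% = vehicle without agonist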
# CHT block: inhibitors of human choline transporter CHT | High affinity choline transporter 1 (Homo sapiens), Q9GZV3 | CHT-expressing cells, membrane potential dye, choline response; stronger effect = lower value | B-score at 10 µM | 310,000 tested, 0.86% active | AID 488975, 2010;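 active = B-score over 3 SD under the library average, and starting fluorescence ratio not unusually high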;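 also: choline stimulus applied at its EC90 after an EC20 pre-addition; B-score computed on integrated fluorescence ratio after choline addition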
# CHT PAM: CHT positive allosteric modulators, primary screen, cell-based, membrane potential dye, choline EC20 | High affinity choline transporter 1 (Homo sapiens), Q9GZV3 | CHT-expressing cells; stronger effect = higher value; LV-AA mutant CHT in HEK293 cells | B-score at 10 µM | 310,000 tested, 0.49% active | AID 488977, 2010;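 active = initial fluorescence not abnormally high and integrated response B-score, plate-corrected, over 3 SD above library mean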
# ANO1 activ: TMEM16A chloride channel activators or potentiators, primary screen, cell-based, HTS | Anoctamin-1 (Mus musculus), Q8BHY3 | HEK293 TMEM16A/YFP-H148Q/I152L, iodide quench fluorescence; stronger effect = lower value | B-score at 10 µM | 340,000 tested, 0.3% active;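 active = fluorescence-ratio B-score plate-corrected deviation score at least 3 library SD below zero, with starting fluorescence score within 5 deviations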;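 also: channel opened by trigger with iodide after compound preincubation; score built on the fluorescence ratio of max minus min over baseline; more negative score means more quench and so TMEM16A activation or potentiation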
# Kir21 block: inhibitors of mouse Kir2.1 inward-rectifier potassium channel | Inward rectifier potassium channel 2 (Mus musculus), P35561 | HEK293-Kir2.1, FluxOR thallium flux fluorescence; stronger effect = lower value | B-score at 10 µM | 310,000 tested, 0.85% active | AID 1672, 2009;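 active = fluorescence ratio B-score at or below minus 3 SD of library scores, with starting-brightness B-score within 2 SD, cut at about -4.2 in these data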;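 also: channel flux triggered by added potassium and thallium sulfate stimulus; B-score of peak minus minimum fluorescence over baseline after thallium stimulus; more negative B-score means stronger Kir2.1 block with less thallium influx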
# Target sequence (P35561 whole entry, looked up): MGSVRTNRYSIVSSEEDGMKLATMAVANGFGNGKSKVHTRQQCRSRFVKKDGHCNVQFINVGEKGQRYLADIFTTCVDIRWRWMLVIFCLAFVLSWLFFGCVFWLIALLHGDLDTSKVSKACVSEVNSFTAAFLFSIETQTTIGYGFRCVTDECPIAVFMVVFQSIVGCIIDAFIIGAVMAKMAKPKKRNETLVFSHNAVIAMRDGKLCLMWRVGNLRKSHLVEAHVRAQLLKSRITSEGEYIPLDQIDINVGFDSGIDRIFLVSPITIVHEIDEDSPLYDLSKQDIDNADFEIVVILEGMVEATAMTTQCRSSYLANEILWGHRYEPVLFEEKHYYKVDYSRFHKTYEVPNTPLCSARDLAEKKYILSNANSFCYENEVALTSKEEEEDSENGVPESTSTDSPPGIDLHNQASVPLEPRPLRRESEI
# TMEM16A inh: TMEM16A chloride channel inhibitors, primary screen, cell-based, HTS. 310,000 tested, 1.2% active. HEK293 TMEM16A/YFP iodide influx fluorescence, ionomycin. Anoctamin-1 (Mus musculus), Q8BHY3. normalized B-score (activity score, 25-100; higher = stronger inhibition) at 10 µM;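 active = ratio plate-corrected score three or more library SD toward inhibition, starting fluorescence score within five deviations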;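 also: score derived from kinetic fluorescence span divided by baseline fluorescence per well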
# TMEM16A reconf: TMEM16A chloride channel inhibitors, confirmation, cell-based, re-confirmation; shares compounds with TMEM16A inh; HEK293 TMEM16A/YFP-H148Q, iodide quench fluorescence; ionomycin added to raise cell calcium; inhibition, % at 10 µM; 2,300 tested, 39% active; AID 652189, 2013;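 active = mean duplicate percent inhibition, scaled so buffer wells are 0 and the reference blocker 100, over three buffer SD above buffer mean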
# HEK293 Ca mobil: calcium mobilization in TMEM16A/YFP HEK293 cells, confirmation, counter-screen for TMEM16A inhibitor project. calcium response (% of ionomycin), % at 10 µM. shares compounds with TMEM16A inh. 2,300 tested, 2% active. Fluo4 calcium mobilization;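 active = duplicate-averaged calcium signal over 20% of the ionomycin maximum, relative to buffer baseline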;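 also: each well's signal is peak minus trough fluorescence divided by its pre-addition baseline; 0% = buffer wells and 100% = ionomycin wells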
# YFP-HEK293 quench: iodide YFP quench changes in parental YFP-HEK293, counter-screen for TMEM16A inhibitor project, cell-based | shares compounds with TMEM16A inh | ionomycin | YFP ratio F(max-min)/F0 at 10 µM | 2,300 tested, under 10 active;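 active = yellow fluorescent protein signal ratio exceeding the buffer control mean by over 5 SD of those controls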;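 also: ratio is mean of duplicate wells from kinetic YFP trace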
# ClC-1 inh: ClC-1 chloride channel inhibition, selectivity assay for TMEM16A inhibitor project, cell-based, voltage-dependent ClC-1; AID 652236, 2013; 2,300 tested, under 10 active; CHO ClC-1-YFP, iodide influx fluorescence quench; iodide control reads 0, buffer control 100; shares compounds with TMEM16A inh; ratio percent, % at 10 µM;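 active = duplicate-mean ratio percent above the mean of iodide-only control wells, which defines zero, plus 5 of their SD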;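 also: higher percent means stronger block of ClC-1 iodide influx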
# * = called active by the depositor; i = inactive; . = not tested or not shown; ! = not active in a repeat. Sampled rows, rich in hits. Any-hit rate of the full collection: about 3.7%.
SMILES,GPR7 antagonist,CHT block,CHT PAM,ANO1 activ,Kir21 block,TMEM16A inh,TMEM16A reconf,HEK293 Ca mobil,YFP-HEK293 quench,ClC-1 inh
O=C(Nc1cccc(F)c1)N(Cc1ccc(Cl)cc1)CC(O)C(F)(F)F (stereo unspecified),-16,i,i,i,0.07,100*,78%*,i,-0.89,-19
COC(=O)c1cc(=O)n(Cc2cccs2)c(=NCc2cccs2)s1,-8,i,i,i,-0.02,25*,i,i,-1,-9
COc1ccc(N2CCn3c2nc2c3c(=O)n(CCCc3ccccc3)c(=O)n2C)c(OC)c1,-8,i,i,i,-2.5,100*,22%*,i,-1.2,-14
O=C(CCCc1ccccc1)NCCS(=O)(=O)N1CCN(c2ccc(F)cc2)CC1,.,i,i,i,-1.6,i,.,.,.,.
O=C(NC1CCCCC1)c1ccc(CS(=O)Cc2ccc(Cl)cc2)o1 (stereo unspecified),-2,i,i,i,1.9,i,.,.,.,.
Cc1cccc(NC(=O)CNC(=O)CN2C(=O)NC3(CCc4ccccc43)C2=O)c1C (stereo unspecified),.,.,.,i,.,.,.,.,.,.
O=C(O)CCCN1C(=O)/C(=C\c2ccccc2OCc2ccccc2)SC1=S,3,-7.7*,i,i,-0.12,25*,i,i,-1.2,-34
Cc1ccc(-n2c(-c3ccc(Cl)cc3)c[n+]3c2CCC3)cc1,8,i,i,i,-1.1,i,.,.,.,.
CC(=O)N1[C@H](C)C=C[C@]1(Cc1ccccc1)C(=O)NCCc1c[nH]c2ccccc12,13,i,i,i,1.8,i,.,.,.,.
Cc1nnc(SCc2nc3ccccc3[nH]2)s1,-6,i,i,i,-0.34,i,.,.,.,.
CCCN(CC(=O)Nc1ccccc1C)C(=O)/C=C/c1ccc(S(=O)(=O)N2CCCCCC2)cc1,.,i,i,i,-0.24,i,.,.,.,.
Cc1cc(C)cc(NC(=O)C2(c3ccccc3)CC2(Cl)Cl)c1 (stereo unspecified),-12,i,i,i,1.8,25*,i,i,-1.3,-6
O=[N+]([O-])c1cc(Cl)cc(/C=N/NC(=S)Nc2ccc(S(=O)(=O)N3CCOCC3)cc2)c1O,-12,-8.8*,i,i,0,25*,70%*,i,-0.73,4
Cc1c(O)cccc1C(=O)N[C@@H](CSc1ccccc1)[C@H](O)CN1C[C@H]2CCCC[C@H]2C[C@H]1C(=O)NC(C)(C)C,-3,i,i,i,-0.97,100*!,41%*,i,-1,-2
CCn1c(SCC(=O)N2CCOCC2)nc2oc3c(Cl)cc(Cl)cc3c(=O)c2c1=O,-4,i,i,.,0.67,i,32%*,i,-0.31,10
Cc1c(C(=O)Nc2ccc(Oc3ccccc3)cc2)sc2nc3n(c(=O)c12)CCC3,-9,i,i,i,-0.21,100*,i,i,-1.2,-18
CCOC(=O)C1CCCN(c2ncnc3c2oc2ccccc23)C1 (stereo unspecified),4,i,i,i,-0.03,100*,28%*,i,-1,-20

# Bioassay records as filed in PubChem.
